Results published in PubChem BioAssay (EPA / NIEHS).
The source made the active and inactive calls. Rule for the calls: active = hit-call score of the fitted dose curve at least 0.9, where 1 is the maximum; inactive = score below 0.9.

How the values were obtained:
[1] = ATG_GRE_CIS: Attagene CIS-FACTORIAL HepG2 Assay for human Glucocorticoid Response Elements (GRE) (AID 2282947); conditions: HepG2 GRE cis-reporter, Attagene multiplex mRNA; actives raise or lower the signal
Summary of the method: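 Cells (HepG2) bearing transfected cis-promoter reporter transcription units were treated with chemical for 24 hours. Reporter mRNA was measured via RT-PCR with capillary electrophoresis, and activity was fitted in both directions relative to DMSO.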

[2] = ATG_ISRE_CIS: Attagene CIS-FACTORIAL HepG2 Assay for human Interferon Regulatory Factor 1 (IRF1) binding to an Interferon-Stimulated Response Element (ISRE) (AID 2282948); conditions: HepG2 ISRE cis-reporter (Attagene), mRNA transcription readout; actives raise or lower the signal
Summary of the method: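 Uses HepG2 liver cells transfected with cis-regulated reporters and measures mRNA 24 h post-dosing through RT-PCR, primer-extension labelling and capillary electrophoresis, with DMSO as negative control.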

[3] = ATG_M_32_CIS: Attagene CIS-FACTORIAL HepG2 Assay for M32 Transcription Factor (Internal Marker) (AID 2282949); conditions: HepG2 Attagene cis-factorial M32 reporter, mRNA; actives raise or lower the signal;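 note: background control marker of the multiplexed CIS panel rather than a real target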
Summary of the method: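 HepG2 human liver cells transiently transfected with cis-promoter-driven multiple reporter transcription units, dosed 24 h. Reporter mRNA quantified by RT-PCR, FAM-labelled primer extension, HpaI digest and capillary electrophoresis; bidirectional fit versus DMSO baseline.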

[4] = ATG_M_06_CIS: Attagene CIS-FACTORIAL HepG2 Assay for M06 Transcription Factor (Internal Marker) (AID 2282950); conditions: HepG2 Attagene CIS-FACTORIAL M06 internal marker reporter; actives raise or lower the signal
Summary of the method: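 Read-out is fluorescence of labelled reporter cDNA fragments resolved by capillary electrophoresis after RT-PCR. Cells: HepG2 carrying transfected cis-promoter reporter units, treated 24 h. Gain or loss of signal fitted relative to DMSO.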

[5] = biological target: Hypoxia-inducible factor 1-alpha (Homo sapiens) (UniProt Q16665); assay: ATG_HIF1a_CIS: Attagene CIS-FACTORIAL HepG2 Assay for human Hypoxia Inducible Factor 1 (HIF1A) (AID 2282951); conditions: HepG2 Attagene cis-factorial HIF1a reporter transcription; actives raise or lower the signal
Chain of Hypoxia-inducible factor 1-alpha (Homo sapiens) (Q16665 whole entry, looked up): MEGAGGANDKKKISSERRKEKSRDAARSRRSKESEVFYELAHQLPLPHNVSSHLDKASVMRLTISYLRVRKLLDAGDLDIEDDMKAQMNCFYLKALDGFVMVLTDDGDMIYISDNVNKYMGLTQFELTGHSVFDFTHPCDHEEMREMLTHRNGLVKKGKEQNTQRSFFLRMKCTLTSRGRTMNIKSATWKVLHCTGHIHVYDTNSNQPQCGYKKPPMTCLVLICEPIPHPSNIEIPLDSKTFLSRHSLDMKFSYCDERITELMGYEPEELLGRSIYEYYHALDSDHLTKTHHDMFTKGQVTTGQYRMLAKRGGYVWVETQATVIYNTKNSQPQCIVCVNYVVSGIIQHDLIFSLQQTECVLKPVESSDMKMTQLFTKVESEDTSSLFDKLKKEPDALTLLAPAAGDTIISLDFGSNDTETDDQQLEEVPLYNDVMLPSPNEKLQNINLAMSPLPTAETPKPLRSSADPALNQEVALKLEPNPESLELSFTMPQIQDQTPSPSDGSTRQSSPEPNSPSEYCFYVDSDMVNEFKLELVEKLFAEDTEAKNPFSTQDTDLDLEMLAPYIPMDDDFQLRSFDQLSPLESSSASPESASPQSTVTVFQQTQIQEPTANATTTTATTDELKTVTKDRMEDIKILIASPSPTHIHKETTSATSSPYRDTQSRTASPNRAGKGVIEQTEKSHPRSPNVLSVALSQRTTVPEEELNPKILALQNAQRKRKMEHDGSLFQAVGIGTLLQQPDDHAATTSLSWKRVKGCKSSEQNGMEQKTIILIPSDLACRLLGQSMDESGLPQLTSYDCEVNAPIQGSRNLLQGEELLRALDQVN
Summary of the method: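 In this multiplexed cell assay, HepG2 cells bearing transfected cis reporters are dosed for 24 h and reporter mRNA is read by RT-PCR plus capillary electrophoresis; signal increases and decreases are both scored against DMSO.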

[6] = biological target: Hepatocyte nuclear factor 6 (Homo sapiens) (UniProt Q9UBC0); assay: ATG_HNF6_CIS: Attagene CIS-FACTORIAL HepG2 Assay for human Hepatocyte Nuclear Factor 6 (HNF6) (AID 2282952); conditions: HepG2 Attagene cis-factorial HNF6 reporter transcription; actives raise or lower the signal
Chain of Hepatocyte nuclear factor 6 (Homo sapiens) (Q9UBC0 whole entry, looked up): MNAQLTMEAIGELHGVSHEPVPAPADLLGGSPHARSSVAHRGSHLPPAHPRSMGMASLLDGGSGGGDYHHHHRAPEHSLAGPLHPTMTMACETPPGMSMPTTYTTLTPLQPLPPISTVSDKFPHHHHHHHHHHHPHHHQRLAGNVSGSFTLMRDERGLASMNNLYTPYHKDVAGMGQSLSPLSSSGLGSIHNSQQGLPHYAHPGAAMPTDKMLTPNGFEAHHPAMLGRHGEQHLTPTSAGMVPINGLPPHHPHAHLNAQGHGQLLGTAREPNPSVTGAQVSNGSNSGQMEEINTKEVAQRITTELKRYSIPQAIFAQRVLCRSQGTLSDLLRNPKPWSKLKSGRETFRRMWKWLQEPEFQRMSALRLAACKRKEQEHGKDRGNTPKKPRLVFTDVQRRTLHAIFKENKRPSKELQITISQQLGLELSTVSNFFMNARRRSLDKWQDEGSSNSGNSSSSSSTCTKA
Summary of the method: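 Endogenous transcription factor activity in human HepG2 liver cells was captured through cis-regulated reporter constructs. After 24 h treatment, reporter mRNA was measured by RT-PCR with capillary electrophoresis, and activity was fitted in both directions relative to DMSO.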

[7] = ATG_MRE_CIS: Attagene CIS-FACTORIAL HepG2 Assay for human Metal Responsive Element (MRE) (AID 2282954); conditions: HepG2 MRE cis-reporter transcription, Attagene multiplex; actives raise or lower the signal
Summary of the method: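 Cells were transfected with cis-promoter reporter transcription units, then dosed for 24 h. RNA was reverse-transcribed, amplified, fluorescently labelled and resolved by capillary electrophoresis, and activity was fitted in both directions relative to DMSO.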

[8] = ATG_PBREM_CIS: Attagene CIS-FACTORIAL HepG2 Assay for human Phenobarbital-responsive Enhancer Module (PBREM) (AID 2282955); conditions: HepG2 PBREM cis-reporter, Attagene multiplexed transcription; actives raise or lower the signal
Summary of the method: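 After a 24 h incubation with test chemical, transfected HepG2 cells yield total RNA; reporter-specific RT-PCR products are fluorescently labelled, HpaI-digested and resolved by capillary electrophoresis against ROX size standards.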

[9] = biological target: Heat shock factor protein 1 (Homo sapiens) (UniProt Q00613); assay: ATG_HSE_CIS: Attagene CIS-FACTORIAL HepG2 Assay for human Heat Shock Transcription Factor 1 (HSE) (AID 2282953); conditions: HepG2 HSE cis-reporter, Attagene RNA transcription; actives raise or lower the signal
Chain of Heat shock factor protein 1 (Homo sapiens) (Q00613 whole entry, looked up): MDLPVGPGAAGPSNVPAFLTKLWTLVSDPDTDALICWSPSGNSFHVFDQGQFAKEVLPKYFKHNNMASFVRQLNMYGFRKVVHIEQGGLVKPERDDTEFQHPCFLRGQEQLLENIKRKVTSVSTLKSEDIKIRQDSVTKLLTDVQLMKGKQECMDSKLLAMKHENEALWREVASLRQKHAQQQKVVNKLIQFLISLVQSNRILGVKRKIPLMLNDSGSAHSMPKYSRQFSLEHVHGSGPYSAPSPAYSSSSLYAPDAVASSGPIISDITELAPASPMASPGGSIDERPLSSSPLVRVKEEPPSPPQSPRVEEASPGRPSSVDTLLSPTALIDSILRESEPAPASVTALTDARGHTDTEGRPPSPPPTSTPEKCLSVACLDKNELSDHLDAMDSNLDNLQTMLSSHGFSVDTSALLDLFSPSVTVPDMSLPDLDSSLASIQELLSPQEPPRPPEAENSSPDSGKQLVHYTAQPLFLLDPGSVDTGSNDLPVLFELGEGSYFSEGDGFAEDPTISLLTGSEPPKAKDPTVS
Summary of the method: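 HepG2, transient MRTU transfection, cis-promoter reporters (endogenous TF activity). 24 h compound. RNA → oligo(dT) RT → PCR → 6-FAM primer extension → HpaI cut → CE. Bidirectional fit vs DMSO.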

Measured: AC50

CCCCOCCOCCSC#N
not listed: [9]
inactive: all other assays above

O=C(O)CCSCCC(=O)O
inactive: all assays above

CCOC(=S)SSC(=S)OCC
active: [9] 157 µM
inactive: all other assays above

O=C1OC2(c3cc(Br)c(O)c(Br)c3Oc3c2cc(Br)c(O)c3Br)c2c(Cl)c(Cl)c(Cl)c(Cl)c21
active: [7] 19.1 µM
inactive: all other assays above

CCCCCC=CCC(=O)OC
not listed: [8] | [9]
inactive: all other assays above

CCC/C=C/C=O
inactive: all assays above

COc1ccc(Cl)cc1C
not listed: [8] | [9]
inactive: all other assays above

O=S(=O)(O)c1cccc2c(S(=O)(=O)O)cccc12
inactive: all assays above

CC(C)(COC(=O)c1ccccc1)COC(=O)c1ccccc1
active: [5] 47.2 µM
not listed: [7]
inactive: all other assays above

O=C=NC1CCC(CC2CCC(N=C=O)CC2)CC1 (stereo unspecified)
active: [3] 164 µM | [8] 63.1 µM
not listed: [9]
inactive: all other assays above

COC(=O)Cc1cccc2ccccc12
not listed: [7]
inactive: all other assays above

CC(C)(C)NC(N)=O
not listed: [9]
inactive: all other assays above

Cc1ccc2ccccc2n1
not listed: [7] | [9]
inactive: all other assays above

Cc1ccc(O)c(C(C)(C)C)c1
active: [1] 100 µM | [6] 156 µM | [7] 146 µM
inactive: all other assays above

CCCCCCCCCCN
inactive: all assays above

Cc1cccc(C)c1[N+](=O)[O-]
not listed: [3] | [8]
inactive: all other assays above

CCCCCCCCCCCCOCCO
active: [2] 20.4 µM | [7] 52.1 µM
not listed: [3]
inactive: all other assays above

C[C@]12CC[C@H]3[C@@H](CCC4=CC(=O)CC[C@@]43C)[C@@H]1CC[C@@H]2C(=O)CO
active: [2] 100 µM | [7] 100 µM | [8] 3.31 µM
inactive: [1] | [3] | [4] | [6]

COc1ccc(Nc2ccccc2)c(C)c1
active: [7] 128 µM
not listed: [2] | [8]
inactive: all other assays above

C=CC(=O)OCCOCCOCC
not listed: [5] | [8]
inactive: all other assays above

CCCCN
not listed: [5] | [9]
inactive: all other assays above

Cc1ccccc1C=O
not listed: [3]
inactive: all other assays above

NC(=O)NC1NC(=O)NC1=O (stereo unspecified)
not listed: [3]
inactive: all other assays above

COCCOCCOCCOCCOCCO
not listed: [5]
inactive: all other assays above

CCO[Si](CCCS)(OCC)OCC
active: [5] 28.4 µM
not listed: [3] | [8]
inactive: all other assays above

CCC(=O)OCc1ccccc1
not listed: [3] | [8] | [9]
inactive: all other assays above

CO[Si](C)(OC)c1ccccc1
not listed: [5] | [7]
inactive: all other assays above

C[C@H]1C[C@@H]2[C@H]([C@@H](O)C[C@@]3(C)[C@H]2CC[C@]3(O)C(=O)CO)[C@@]2(C)C=CC(=O)C=C12
inactive: [2] | [4] | [6] | [7]
active: [1] 0.151 µM | [3] 131 µM

CNCCCC12CCC(c3ccccc31)c1ccccc12
active: [2] 17.9 µM | [7] 16.6 µM
not listed: [5]
inactive: all other assays above

O=C(O)CCCCC1CCSS1 (stereo unspecified)
not listed: [5] | [8]
inactive: all other assays above

CC(C)(CO)[N+](=O)[O-]
not listed: [3] | [5]
inactive: all other assays above

O=[N+]([O-])c1ccc(Nc2ccc(Nc3ccccc3)c(S(=O)(=O)O)c2)c([N+](=O)[O-])c1
active: [9] 178 µM | [7] 100 µM
not listed: [5]
inactive: all other assays above

O=C(O)c1cn(C2CC2)c2cc(N3CCNCC3)c(F)cc2c1=O
not listed: [5] | [6] | [8]
inactive: all other assays above

CC1=CCC(O)(C(C)C)CC1 (stereo unspecified)
not listed: [5]
inactive: all other assays above

C=C(C)C(=O)O
not listed: [3] | [5] | [8]
inactive: all other assays above

Cc1cccc(Nc2ccccc2C(=O)O)c1C
active: [7] 76.9 µM
not listed: [3] | [5]
inactive: all other assays above

O=C(Cl)c1cccc(C(=O)Cl)c1
not listed: [3]
inactive: all other assays above

CC(C)=CCC[C@](C)(O)[C@@H]1CC=C(C)CC1
not listed: [7] | [9]
inactive: all other assays above

Cc1ccc(C(C)C)cc1O
not listed: [2] | [8]
inactive: all other assays above

CC(C)C[C@H]1C(=O)N2CCC[C@H]2[C@]2(O)O[C@](NC(=O)[C@@H]3C=C4c5cccc6[nH]c(Br)c(c56)C[C@H]4N(C)C3)(C(C)C)C(=O)N12
active: [2] 3.76 µM | [7] 2.16 µM | [8] 0.744 µM
not listed: [5]
inactive: all other assays above

Cc1ccc(C(=O)O)o1
not listed: [5]
inactive: all other assays above

C=C[C@@H](C)CCC=C(C)C
not listed: [5] | [8]
inactive: all other assays above

CC[C@]12CCCN3CCc4c(n(c5ccccc45)[C@@](O)(C(=O)OC)C1)[C@@H]32
active: [9] 159 µM
inactive: [1] | [2] | [4] | [6] | [7]

OC[C@H]1O[C@H](O[C@]2(CCl)O[C@H](CCl)[C@@H](O)[C@@H]2O)[C@H](O)[C@@H](O)[C@H]1Cl
not listed: [3] | [8] | [9]
inactive: all other assays above

O=C(O)c1cn(-c2ccc(F)cc2)c2cc(N3CCNCC3)c(F)cc2c1=O
not listed: [5] | [8]
inactive: all other assays above

C=CCOc1nc(OCC=C)nc(OCC=C)n1
not listed: [3] | [5] | [8]
inactive: all other assays above

Nc1cc([N+](=O)[O-])ccc1O
not listed: [5]
inactive: all other assays above

NC(N)=NC(=O)c1nc(Cl)c(N)nc1N
active: [2] 157 µM
not listed: [5] | [7]
inactive: all other assays above

O=c1cc(-c2ccccc2)oc2cc(O)cc(O)c12
not listed: [5]
inactive: all other assays above

O=C(O)CN(CCN(CC(=O)O)CC(=O)O)CCN(CC(=O)O)CC(=O)O
not listed: [3] | [5] | [9]
inactive: all other assays above

C[C@H]1C[C@H]2[C@@H]3CCC4=CC(=O)C=C[C@]4(C)[C@@]3(F)[C@@H](O)C[C@]2(C)[C@@]1(O)C(=O)COP(=O)(O)O
active: [1] 0.0823 µM
not listed: [5] | [8]
inactive: all other assays above

CN1Cc2c(N)cccc2C(c2ccccc2)C1 (stereo unspecified)
not listed: [3] | [5]
inactive: all other assays above

CC(C)(C)c1n[nH]c(=S)n(N)c1=O
not listed: [5]
inactive: all other assays above

COc1cc(C=O)ccc1OC(=O)C(C)C
inactive: [1] | [3] | [4] | [6] | [9]

CSc1nc(NC2CC2)nc(NC(C)(C)C)n1
active: [7] 65.7 µM
not listed: [1]
inactive: all other assays above

CCCCC(CC)COCCC#N (stereo unspecified)
not listed: [2]
inactive: all other assays above

CCCOCC(C)O (stereo unspecified)
active: [5] 24.8 µM
not listed: [1] | [8]
inactive: all other assays above

O=c1oc(=O)c2cc3c(=O)oc(=O)c3cc12
not listed: [1]
inactive: all other assays above

CCCCC(CC)COC(=O)/C=C\C(=O)OCC(CC)CCCC (stereo unspecified)
active: [5] 21.2 µM | [6] 171 µM
not listed: [2] | [9]
inactive: all other assays above

COc1nc(C)nc(N)n1
not listed: [2] | [8]
inactive: all other assays above

Nc1nc2ccc([N+](=O)[O-])cc2s1
active: [2] 77.4 µM
not listed: [1]
inactive: all other assays above

CC(C)(C)c1cc(CCC(=O)NN)cc(C(C)(C)C)c1O
active: [7] 186 µM
not listed: [1]
inactive: all other assays above
